Compounds with a hit are over-represented: about 5.1% of the library has one in this group of screens.
ROMK primary = ROMK potassium channel modulators, primary screen, cell-based, thallium flux, MLSMR library. Tet-inducible ROMK, thallium flux fluorescence; actives lie on both sides. B-score at 10 µM. actives 2% (n = 130,000);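 active = signal ratio slope over the read window, or its plate-corrected B-score, at least 3 SD from the plate mean, either direction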;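 note: B-score of the F/F0 ratio slope over 7 to 12 s after thallium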
S1P4 antagonist = S1P4 receptor antagonists, primary screen, cell-based; AID 1510, 2009; S1P4-expressing cells, antagonist mode, reporter read-out; actives 0.26% (n = 220,000); inhibition, % at 4.98 µM; in the data active = inhibition above about 29%;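 note: 0% = wells stimulated with agonist and 100% = vehicle wells without agonist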
RAM network inh = inhibitors of the yeast RAM network, primary screen, dse1pr::URA3 reporter, 5-FOA selection; S. cerevisiae dse1pr::URA3 reporter, 5-FOA growth OD615, 2 d; analog-sensitive cbk1-as2 kinase mutant strain; inhibition, % at 50 µM; actives 1.8% (n = 190,000); AID 868, 2007;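 active = inhibition above a set limit, 3 SD over mean compound inhibition, cut at about 8.4% in these data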;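 note: 0% = DMSO-only wells with no growth and 100% = 10 µM 1-NA-PP1 full growth; inhibition rescues growth on 5-FOA so higher OD means more RAM inhibition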
S1P3 antag = S1P3 receptor antagonists, primary screen, cell-based | inhibition, % at 4.98 µM | AID 485, 2006 | actives 0.27% (n = 170,000) | CHO S1P3 NFAT-BLA reporter, FRET fluorescence, antagonist mode;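 active = inhibition above the plate cutoff, the mean inhibition of test wells on that plate plus 3 SD, cut at about 28% in these data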;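 note: cells challenged with S1P at its EC80 of 0.8 µM; blue over green emission ratio from cleaved BLA substrate after 4 h stimulation; 0% = S1P-stimulated wells and 100% = unstimulated DMSO-only wells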
Cl transport mod = KCC2 cotransporter modulators, thallium flux, primary screen, cell-based, HEK293 KCC2, FluoZin-2 fluorescence, MLSMR. actives 2.2% (n = 190,000). Solute carrier family 12 member 5 (Homo sapiens), Q9H2X9. AID 1456, 2008. KCC2 cells, thallium flux FluoZin-2 fluorescence. B-score of Tl+ flux slope (higher = more flux/activation; lower = inhibition) at 10 µM;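 active = thallium flux slope and its plate-corrected score both differing from the plate sample mean at a set confidence after two filtering rounds, in either direction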;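 note: slope of fluorescence scaled to starting intensity during 10 to 20 s after thallium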
S1P4 ag = S1P4 receptor agonists, primary screen, cell-based; S1P4-expressing cell line, agonist reporter assay; activation, % at 4.98 µM; AID 1509, 2009; Sphingosine 1-phosphate receptor 4 (Homo sapiens), O95977; actives 0.35% (n = 220,000); in the data active = activation above about 11%;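 note: 0% = DMSO vehicle and 100% = reference agonist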
ROMK retest = ROMK channel modulator hit retest, confirmation, cell-based, thallium flux, duplicate, resupplied hits. shares compounds with ROMK primary. actives 54% (n = 3,000). normalized thallium flux (F/F0 slope) at 10 µM. fluorescence ratio; active compounds read low;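 active = Flux at 10 µM at least 3 SD below or above vehicle control mean in one or both replicates; inconclusive = no clear call, values can overlap the other calls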
Numbers without * were called inactive; ? = inconclusive; · = no result given.

SMILES	ROMK primary	S1P4 antagonist	RAM network inh	S1P3 antag	Cl transport mod	S1P4 ag	ROMK retest
COc1ccc(-n2cc(C(=O)c3cc(Cl)ccc3O)cc(C#N)c2=O)cc1	2.7*	-5	3	-8	-0.026	-1	0.075
CCOc1ccc(-n2c(SCC(=O)Nc3cc(C)on3)nnc2-c2c[nH]c3ccccc23)cc1	4.3*	-12	8.6*	·	0.039	1	0.073
Cc1c(NC(=O)CSc2ccccc2F)c(=O)n(-c2ccccc2)n1C	-2.2*	-22	0	14	-0.084	2	0.081
CN1C[C@@H]2C(c3ccc(C(F)(F)F)cc3)C3(c4cccnc4)CC2(C3)[C@H]1c1ccccc1 (stereo not given in full)	·	·	·	·	-0.02	·	·
O=c1c2ccccc2c(/C=N/c2nnc(Cc3ccccc3)s2)c(O)n1-c1ccc(Cl)cn1	-4.3*	0	6	-6	-2.5	2	0.06*
CN1C(=O)c2ccc(NC(=O)CCS(=O)(=O)c3ccccc3)cc2C1=O	1.1	-9	2	-28	0.18	0	·
COc1cc(OC)cc(C2=NCCN2)c1	-0.13	6	0	8	-0.17	-1	·
CCOc1ccc(/C=C/C(=O)c2c(O)c3ccccc3oc2=O)cc1	·	-6	3	·	0.0015	-3	0.063*
Cc1ccc(OCC(O)CN2CCN(CC(O)COC(C)C)CC2)c(C(C)(C)C)c1 (stereo not given)	-3.7*	-12	0	2	0.63	-1	0.062*
CCOC(=O)CCCNC(=O)COC(=O)c1cccc(F)c1	0.26	-6	2	-3	-0.049	2	·
CCN(CC)CCNC(=O)c1ccc(NC(=O)COc2ccccc2F)cc1	1.9*	-6	1	-9	·	-1	0.079
Cc1cccc2cc3c(N)c(C(=O)N4CCc5ccccc54)sc3nc12	-0.14	-1	3	-8	0.19	0	·
Cc1cc(OC2CCCCC2)nc(-c2ccccc2O)n1	-0.11	-5	2	-7	·	1	·
O=C(CN1CCN(Cc2ccccc2)CC1)Nc1ccc([N+](=O)[O-])cc1C(=O)Nc1ccccc1F	·	8	0	-13	-2.3	0	0.058*
CCc1ccc(/C=C2\SC(=S)N(CCCC(=O)Nc3ccccn3)C2=O)cc1	·	4	4	·	0.62	-2	·
NC1=Nc2cccc3cccc1c23	-1.2	-4	1	1	-0.1	1	·
COc1ccc(OC)c(NC(=O)c2sc3nc(Cc4ccccc4)cc(C(F)(F)F)c3c2N)c1	-4.2*	-18	4	·	0.14	0	0.033*
CN1C(C(=O)c2ccccc2)=C(N)c2ccccc2S1(=O)=O	3*	-13	0	10	-0.84	1	0.066*
COc1ccc(C2C(C#N)=C(N)OC(C(C)(C)C)=C2C#N)cc1OC (stereo not given)	-2.3*	6	2	-2	·	-2	0.068*
CCNc1nc(C23CC4CC(CC(C4)C2)C3)cs1	0.57	-5	2	-13	1.9	1	·
CCc1ccc(S(=O)(=O)NCCc2csc(-c3ccccc3)n2)s1	-3.4*	-27	8.5*	0	-1.8	0	0.071
CC(=O)Oc1ccc(N2C(=O)C3C4C=CC(CC4)C3C2=O)cc1[N+](=O)[O-] (stereo not given)	0.04	10	2	6	0.74	1	·
CN(C)c1ccc(/C=C/c2cc[n+](C)cc2)cc1	-7.3*	0	1	·	-1.7	-2	0.044*
Fc1ccc(N2CCN(c3ncnc4c3nnn4Cc3ccccc3Cl)CC2)cc1	-2.7*	0	3	·	0.6	1	0.066*
Cc1ccc(-n2cc(CNC(C)c3cnn(C)c3)c(-c3ccc(F)cc3)n2)cc1 (stereo not given)	-2.7*	-4	1	-3	1.3	4	0.051*
SMILES	ROMK primary	S1P4 antagonist	RAM network inh	S1P3 antag	Cl transport mod	S1P4 ag	ROMK retest
Cn1c2ccccc2c(=O)c2c(=O)n(-c3ccc(F)cc3)c(-c3cccs3)nc21	·	8	·	11	-0.056	0	·
CCOc1ccc(NC(=O)COc2ccc(C(=O)NCCc3ccccc3)cc2)cc1	·	9	3	-6	-2.1	-1	·
C#CCNC(=O)C1=C[C@H](c2ccc(Br)cc2)C[C@H](OCCCCO)O1	·	11	3	-11	0.62	0	·
CC(C(Sc1ccccc1N)c1ccccc1)[N+](=O)[O-] (stereo not given)	-5.1*	8	·	3	0.18	0	0.042*
N#Cc1cccc(N=c2ssnc2Cl)c1	-3.9*	-5	-1	-14	1.5	-1	0.065*
O=C1/C(=C/c2cccnc2)SC(=S)N1CC1CCCO1 (stereo not given)	-4*	-18	2	7	0.3	1	?
CN1CCN(CCCNC(=O)c2ccc(/C=C3/Sc4ccccc4N(Cc4cccc(Cl)c4)C3=O)cc2)CC1	-0.98	-9	-2	3	0.6	1	·
CC1=C(C(=O)Nc2ccccc2)C(c2ccc(C)cc2)N=C(Nc2nc3ccccc3o2)N1 (stereo not given)	0.51	-6	4	·	-0.16	-2	·
CC1(c2nnc(-c3ccncc3)o2)CC(c2ccc(F)cc2)=NO1 (stereo not given)	·	·	·	·	-1.5	·	·
O=C(COc1ccc(Br)cc1Br)NC1CCCC1	-0.026	-12	0	1	0.16	-2	·
NS(=O)(=O)c1ccc(N2C(=O)C(=O)/C(=C(/O)c3ccccc3)C2c2ccc(Cl)cc2)cc1 (stereo not given)	·	2	·	-27	0	1	·
Cc1ccc(N=Nc2[nH]c3ccccc3c2O)cc1	-4.8*	-2	1	5	-1.2	4	0.056*
CN(C)S(=O)(=O)N1CCCC(C(=O)c2ccc(-c3ccccc3)c(F)c2)C1 (stereo not given)	0.61	5	7	-1	-1.5	0	·
COc1ccccc1-c1nn2c(-c3ccco3)nnc2s1	-1.3	-6	3	·	-2.8	-1	0.057*
COc1ccccc1NC(=O)CN(Cc1ccco1)C(=O)c1ccc(Cl)nc1	-0.39	-26	4	-17	0.088	3	·
Cc1ccc(C(=O)NC(=S)N2CCN(c3ccccc3F)CC2)cc1	3.4*	-16	0	-11	·	2	0.1*
O=C(NC(=S)Nc1cccc(NC(=O)c2ccccc2)c1)c1cccc([N+](=O)[O-])c1	1.3	-11	3	7	0.66	0	·
COc1ccc(C(=O)N(c2ccc(OC)cc2)S(=O)(=O)c2cccs2)cc1	-1.5	-9	6	7	-0.56	0	·
